# Screening results deposited in PubChem by several laboratories.
# A selection: hits, their analogues and other compounds. The true share with any hit is near 2.3%.
# HIF-2a block = blocks HIF-2a reporter activity | inhibition, % at 18.8 µM | AID 624352 | 786-0 RCC cells HIF-2a reporter, luciferase luminescence, overnight | hit rate 0.72% among 360,000;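 active = inhibition of the luminescence signal of 40% or more relative to plate controls, in a single-dose primary screen at 18.75 µM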
# hiPSC survival = enhancers of human iPSC single-cell survival; AID 602274; survival enhancement, % at 20 µM; hiPSC single-cell survival, ATPlite luminescence; 100% = ROCK inhibitor wells, 0% = DMSO; hit rate 0.044% among 360,000; in the data active = survival enhancement above about 18%;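 note: cells exposed to compounds for 16 hours before the ATP read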
# KKLEB cytotox = reduces viability of KKLEB cystic fibrosis airway cells. activity change (cytotoxicity), % at 5 µM. KKLEB CF airway cells viability, ATPlite luminescence, overnight; hits give low values; cells stimulated with P. aeruginosa culture filtrate. hit rate 0.36% among 360,000;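 active = corrected activity change at or below -50% at 5 µM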
# TWEAK-Fn14 inh = blocks TWEAK-Fn14 interaction in a reporter cell assay. inhibition, % at 10 µM. hit rate 2% among 360,000. TWEAK-stimulated Fn14 reporter cells, luciferase luminescence, 8 h; in the data active = inhibition above about 50%
# CF NFkB inh = inhibitors of cystic fibrosis induced NF-kB. AID 588850. hit rate 0.86% among 360,000. inhibition, % at 5 µM. KKLEB NF-kB-GFP reporter, PAF-induced, GFP fluorescence overnight;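 active = at least 50% inhibition at 5 µM, scaled per plate between neutral and stimulator controls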;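 note: PAF is a Pseudomonas aeruginosa culture filtrate used as stimulus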
# LGR2 antag = Drosophila LGR2 receptor signaling inhibition. HEK293 LGR2, CRE-luciferase, bursicon-stimulated, 4 h. inhibition, % at 9.99 µM. hit rate 0.35% among 380,000. AID 720647;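 active = drop in luminescence signal, shown as inhibition above about 50% in the replicate tests, limit read from the data, passing the limit was not always enough; inconclusive = probably only some replicates passing the limit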;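 note: agonist challenge used bursicon conditioned medium at about half maximal strength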
# Numbers stand for hits; i = inactive; ? = inconclusive; nt = no result shown.
SMILES,HIF-2a block,hiPSC survival,KKLEB cytotox,TWEAK-Fn14 inh,CF NFkB inh,LGR2 antag
Cc1cc2ccccc2cc1C(=O)c1ccccc1,i,i,i,i,i,i
Cc1cc(/C=C2\Cc3ccccc3C2=O)c(C)n1-c1ccccc1,43.9,i,i,53.9,i,i
CN(C)C(=O)C[C@@H]1C[C@H]2c3cc(NC(=O)Nc4ccccc4F)ccc3O[C@H]2[C@H](CO)O1,nt,nt,nt,nt,nt,i
Cn1nnnc1SCc1cn2cccnc2n1,i,i,i,87,i,nt
N#CC(c1ccccc1)c1ccc2c(C(F)(F)F)cc(C(F)(F)F)nc2n1 (configuration not stated),i,i,i,53,i,nt
Cn1c(-c2ccccc2)c(CCO)c2ccccc21,i,i,i,i,i,nt
CN(C)/C=N/C(=S)Nc1ccc(F)cc1,i,i,i,88,i,nt
O=[N+]([O-])c1ccc(O)c(N=Cc2sc3ccccc3c2O)c1,i,i,i,76,i,i
CC(=O)c1c(OCC(=O)O)ccc2c(C)cc(=O)oc12,i,i,i,i,i,i
Cc1nnc(NC(=O)CS(=O)(=O)Cc2ccccc2)s1,i,i,i,i,i,i
C[C@H](CO)N1C[C@H](C)[C@H](CN(C)Cc2ccc(-c3ccccc3)cc2)Oc2cc(C#CC(C)(C)O)ccc2S1(=O)=O,nt,nt,nt,nt,nt,i
CC(=NNC(=S)N1CCN(c2ccccn2)CC1)c1nccs1,i,i,i,104,66,nt
O=C(CNc1cccc([N+](=O)[O-])c1)N/N=C/c1ccc([N+](=O)[O-])o1,i,i,i,i,i,nt
O=C(Nc1nc2c(s1)CCCC2)c1ccc(Br)s1,i,i,i,55,i,i
COCC(=O)N1C[C@H](C)[C@@H](OC)CN(C)C(=O)c2cc(NC(=O)c3cnccn3)ccc2OC[C@@H]1C,nt,nt,nt,nt,nt,i
COCCNC(=O)C[C@@H]1C=C[C@H](NS(=O)(=O)c2ccc(C)cc2)[C@H](CO)O1,nt,nt,nt,nt,nt,i
CCCNC(=O)C[C@@H]1CC[C@H]2[C@@H](COc3ccc(NC(=O)c4ccc5c(c4)OCO5)cc3C(=O)N2C)O1,nt,nt,nt,nt,nt,i
CCNC(=S)NNC(=O)c1csc2c1CCC(C)C2 (configuration not stated),i,i,i,i,i,nt
O=C(Cc1ccccn1)N[C@@H]1CC[C@@H](CCn2cc(-c3ccc(F)cc3)nn2)O[C@@H]1CO,nt,nt,nt,nt,nt,i
O=C([C@H]1[C@H](CO)[C@H]2Cn3c(ccc(-c4cccnc4)c3=O)[C@H]2N1CC1CC1)N1CCCCC1,nt,nt,nt,nt,nt,i
CCOC(=O)c1c(NC(=S)N2CCCCC2)sc2c1CCN(C(=O)OCC)C2,i,i,i,i,i,nt
COc1ccc(-c2csc(NC(=O)CSc3nc(SC)ns3)n2)cc1,i,i,i,69,i,i
C[C@@H]1CN([C@@H](C)CO)C(=O)c2cc(-c3cccc(F)c3)cnc2O[C@@H]1CN(C)Cc1ccccn1,nt,nt,nt,nt,nt,i
CCS(=O)(=O)N1CC(=O)N2[C@H](CO)[C@@H](c3ccc(C#CCC(C)C)cc3)[C@H]2C1,nt,nt,nt,nt,nt,i
COc1cc2cc(C(=O)Nc3ccc4c(c3)OCCO4)[nH]c2cc1OC,i,i,i,93,i,i
SMILES,HIF-2a block,hiPSC survival,KKLEB cytotox,TWEAK-Fn14 inh,CF NFkB inh,LGR2 antag
CN1CCN(c2ccc3sc(-n4ccc5ccccc54)nc3c2)CC1,i,i,i,65.0,i,i
COc1cccc(/C=C/C(=O)OCC(=O)c2c[nH]c3ccccc23)c1OC,i,i,i,55,i,nt
COc1ccc(N=Nc2ccc3ccccc3c2)c(O)c1,i,i,i,81,i,60
CC(=O)NC1=C(Nc2ccc(N(C)C)cc2)C(=O)c2ccccc2C1=O,i,i,i,i,i,i
O=C(CSc1ccc(-c2ccccn2)nn1)c1ccc(F)cc1,i,i,i,81.8,i,i
O=C(NCCc1ccc([N+](=O)[O-])cc1)c1ccccc1,i,i,i,i,i,i
CCC(=O)N(C)C[C@@H]1Oc2cc(C#CC3(O)CCCC3)ccc2S(=O)(=O)N([C@H](C)CO)C[C@H]1C,nt,nt,nt,nt,nt,i
Cc1ccc(S(=O)(=O)N(C)C[C@@H]2OCCCC[C@H](C)Oc3ccc(NC(=O)NC4CCCCC4)cc3C(=O)N([C@H](C)CO)C[C@@H]2C)cc1,nt,nt,nt,nt,nt,i
Clc1ccc(OCCCNCc2ccccc2)c2ccccc12,i,i,-53.2,i,i,i
Cc1c(C(=O)Nc2ccc3c(c2)OCCO3)sc2ncnc(N3CCCCC3C)c12 (configuration not stated),i,i,i,52.7,i,i
COc1ccccc1-c1cnc2c(c1)C(=O)N([C@@H](C)CO)C[C@@H](C)[C@@H](CN(C)CC1CCOCC1)O2,nt,nt,nt,nt,nt,i
COc1cccc(-c2ccc3c(c2)[C@@H]2[C@@H](CCN2C(=O)c2cnccn2)[C@@H](CO)N3)c1,nt,nt,nt,nt,nt,i
Nn1c(=S)[nH]c2sc3c(c2c1=O)CCCC3,i,i,i,53.2,i,i
Oc1c(N=Nc2ccc(F)cc2)ccc2ccccc12,i,i,i,54,i,i
COc1ccc(-c2cc(C(F)F)n3ncc(C(=O)n4ccnc4C)c3n2)cc1,i,i,i,i,74,i
CNC[C@H]1OCCCC[C@@H](C)Oc2ccc(NS(=O)(=O)c3cn(C)cn3)cc2C(=O)N([C@@H](C)CO)C[C@H]1C,nt,nt,nt,nt,nt,i
COc1cc(/C=C2/C(=O)ON=C2c2ccccc2)ccc1O,53.2,i,i,i,i,i
CCc1nc2ccccc2c(C(=O)OCC(=O)Nc2cccc(S(=O)(=O)NC3=NCCCCC3)c2)c1C,i,i,i,80,i,i
COc1cccc(C2=NO[C@@H]3C(=O)N(c4ccc5c(c4)OCCO5)C(=O)[C@H]23)c1OC,i,i,i,77,i,nt
COc1cc2oc(=O)cc(-c3ccc(-c4ccc(C)cc4)cc3)c2c(OC)c1OC,i,i,i,i,i,i
O=C1C2C3c4ccccc4C(c4ccccc43)C2c2nc3ccccc3n21 (configuration not stated),i,i,i,52,i,i
O=C(C[C@H]1C/C=C\C[C@H](NC(=O)OCC2c3ccccc3-c3ccccc32)C(=O)O[C@H](c2ccccc2)CNC1=O)N[C@H](CO)Cc1ccccc1,i,i,-96,i,86,nt
CNC1=C(N(C(C)=O)c2ccc(Br)cc2)C(=O)c2ccccc2C1=O,60,i,-62,91,76,i
C[C@@H]1CN([C@@H](C)CO)S(=O)(=O)c2ccc(C#CC3CC3)cc2O[C@@H]1CN(C)Cc1cccnc1,nt,nt,nt,nt,nt,i
CCC(Oc1ccccc1OC)C(=O)Nc1ccc2c(c1)OCCO2 (configuration not stated),i,i,i,59.4,i,i
COc1ccc(C(=O)Nc2ccc3c(c2)OCCO3)cc1,i,i,i,50.2,i,nt
COc1ccc2nc3c(cc2c1)c(NC(=O)c1cccs1)nn3CC(C)C,i,i,i,51,i,nt
COc1ccc(C(C)=O)cc1CSc1nnc(Nc2ccccc2)s1,i,i,i,70,i,i
